Experimental data published in PMC9911399, “Two distinct binding modes provide the RNA-binding protein RbFox with extraordinary sequence specificity”.
Residue numbers refer to the chain shown, from its start. In all, about 16,000 sequences were measured (“ka relative to ugcaugu”: median about 0.0091, highest 2% from about 0.032 on). The full list was thinned out, with the highest values kept by preference.

T1: RBFOX1 RRM (Homo sapiens, UniProt Q9NWB1 109-208)
T1 sequence: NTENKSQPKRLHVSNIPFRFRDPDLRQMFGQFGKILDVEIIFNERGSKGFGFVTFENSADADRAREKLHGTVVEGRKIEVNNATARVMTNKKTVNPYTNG

B1: UCUCAAU (DNA:RNA)
RNA: GGGAGACCGGAAUUCAGAUUGUCCUCUCAAUUUAAAUCCCGUCGUAGCCACCA
DNA 1: CAATCTGAATTCCGGTCTCCC
DNA 2: TGGTGGCTACGACGGGATT
B2: CGUCACC (DNA:RNA)
RNA: B1 RNA with U25C, C26G, A30C, U31C
DNA 1: CAATCTGAATTCCGGTCTCCC
DNA 2: TGGTGGCTACGACGGGATT
B3: GACAUGU (DNA:RNA)
RNA: B1 RNA with U25G, C26A, U27C, C28A, A29U, A30G
DNA 1: CAATCTGAATTCCGGTCTCCC
DNA 2: TGGTGGCTACGACGGGATT
B4: GACACAU (DNA:RNA)
RNA: B1 RNA with U25G, C26A, U27C, C28A, A29C
DNA 1: CAATCTGAATTCCGGTCTCCC
DNA 2: TGGTGGCTACGACGGGATT
B5: GAACACU (DNA:RNA)
RNA: B1 RNA with U25G, C26A, U27A, A30C
DNA 1: CAATCTGAATTCCGGTCTCCC
DNA 2: TGGTGGCTACGACGGGATT
B6: AGUUCUC (DNA:RNA)
RNA: B1 RNA with U25A, C26G, C28U, A29C, A30U, U31C
DNA 1: CAATCTGAATTCCGGTCTCCC
DNA 2: TGGTGGCTACGACGGGATT
B7: CUCUCGG (DNA:RNA)
RNA: GGGAGACCGGAAUUCAGAUUGUCCCUCUCGGUUAAAUCCCGUCGUAGCCACCA
DNA 1: CAATCTGAATTCCGGTCTCCC
DNA 2: TGGTGGCTACGACGGGATT
B8: GAGGGCA (DNA:RNA)
RNA: GGGAGACCGGAAUUCAGAUUGUCCGAGGGCAUUAAAUCCCGUCGUAGCCACCA
DNA 1: CAATCTGAATTCCGGTCTCCC
DNA 2: TGGTGGCTACGACGGGATT
B9: UGCACGG (DNA:RNA)
RNA: B7 RNA with C25U, U26G, U28A
DNA 1: CAATCTGAATTCCGGTCTCCC
DNA 2: TGGTGGCTACGACGGGATT
B10: UGUCUGC (DNA:RNA)
RNA: B1 RNA with C26G, A29U, A30G, U31C
DNA 1: CAATCTGAATTCCGGTCTCCC
DNA 2: TGGTGGCTACGACGGGATT
B11: UGCACGC (DNA:RNA)
RNA: B7 RNA with C25U, U26G, U28A, G31C
DNA 1: CAATCTGAATTCCGGTCTCCC
DNA 2: TGGTGGCTACGACGGGATT
B12: ACCACGG (DNA:RNA)
RNA: B7 RNA with C25A, U26C, U28A
DNA 1: CAATCTGAATTCCGGTCTCCC
DNA 2: TGGTGGCTACGACGGGATT
B13: UGCACGA (DNA:RNA)
RNA: B7 RNA with C25U, U26G, U28A, G31A
DNA 1: CAATCTGAATTCCGGTCTCCC
DNA 2: TGGTGGCTACGACGGGATT
B14: UGCACAA (DNA:RNA)
RNA: B7 RNA with C25U, U26G, U28A, G30A, G31A
DNA 1: CAATCTGAATTCCGGTCTCCC
DNA 2: TGGTGGCTACGACGGGATT
B15: UGCCCGG (DNA:RNA)
RNA: B7 RNA with C25U, U26G, U28C
DNA 1: CAATCTGAATTCCGGTCTCCC
DNA 2: TGGTGGCTACGACGGGATT
B16: UGCACCA (DNA:RNA)
RNA: B7 RNA with C25U, U26G, U28A, G30C, G31A
DNA 1: CAATCTGAATTCCGGTCTCCC
DNA 2: TGGTGGCTACGACGGGATT
B17: ACGCUGC (DNA:RNA)
RNA: B1 RNA with U25A, U27G, A29U, A30G, U31C
DNA 1: CAATCTGAATTCCGGTCTCCC
DNA 2: TGGTGGCTACGACGGGATT
B18: UUCUUAU (DNA:RNA)
RNA: B7 RNA with C25U, C29U, G30A, G31U
DNA 1: CAATCTGAATTCCGGTCTCCC
DNA 2: TGGTGGCTACGACGGGATT
B19: UGAUCGU (DNA:RNA)
RNA: B7 RNA with C25U, U26G, C27A, G31U
DNA 1: CAATCTGAATTCCGGTCTCCC
DNA 2: TGGTGGCTACGACGGGATT
B20: CCACUCA (DNA:RNA)
RNA: B8 RNA with G25C, A26C, G27A, G28C, G29U
DNA 1: CAATCTGAATTCCGGTCTCCC
DNA 2: TGGTGGCTACGACGGGATT
B21: GCAAACU (DNA:RNA)
RNA: B1 RNA with U25G, U27A, C28A, A30C
DNA 1: CAATCTGAATTCCGGTCTCCC
DNA 2: TGGTGGCTACGACGGGATT
B22: GGAACAC (DNA:RNA)
RNA: B7 RNA with C25G, U26G, C27A, U28A, G30A, G31C
DNA 1: CAATCTGAATTCCGGTCTCCC
DNA 2: TGGTGGCTACGACGGGATT
B23: UAGCAUG (DNA:RNA)
RNA: B1 RNA with C26A, U27G, A30U, U31G
DNA 1: CAATCTGAATTCCGGTCTCCC
DNA 2: TGGTGGCTACGACGGGATT
B24: AGCAUAA (DNA:RNA)
RNA: B7 RNA with C25A, U26G, U28A, C29U, G30A, G31A
DNA 1: CAATCTGAATTCCGGTCTCCC
DNA 2: TGGTGGCTACGACGGGATT
B25: AAGCAUG (DNA:RNA)
RNA: B8 RNA with G25A, G28C, G29A, C30U, A31G
DNA 1: CAATCTGAATTCCGGTCTCCC
DNA 2: TGGTGGCTACGACGGGATT
B26: AAGCAUC (DNA:RNA)
RNA: B8 RNA with G25A, G28C, G29A, C30U, A31C
DNA 1: CAATCTGAATTCCGGTCTCCC
DNA 2: TGGTGGCTACGACGGGATT
B27: UAGCAUA (DNA:RNA)
RNA: B8 RNA with G25U, G28C, G29A, C30U
DNA 1: CAATCTGAATTCCGGTCTCCC
DNA 2: TGGTGGCTACGACGGGATT
B28: UAGCAUC (DNA:RNA)
RNA: B1 RNA with C26A, U27G, A30U, U31C
DNA 1: CAATCTGAATTCCGGTCTCCC
DNA 2: TGGTGGCTACGACGGGATT
B29: AGCAUGA (DNA:RNA)
RNA: B7 RNA with C25A, U26G, U28A, C29U, G31A
DNA 1: CAATCTGAATTCCGGTCTCCC
DNA 2: TGGTGGCTACGACGGGATT
B30: AGCCUGC (DNA:RNA)
RNA: B7 RNA with C25A, U26G, U28C, C29U, G31C
DNA 1: CAATCTGAATTCCGGTCTCCC
DNA 2: TGGTGGCTACGACGGGATT
B31: AGCAUGC (DNA:RNA)
RNA: B7 RNA with C25A, U26G, U28A, C29U, G31C
DNA 1: CAATCTGAATTCCGGTCTCCC
DNA 2: TGGTGGCTACGACGGGATT
B32: AGAAUGC (DNA:RNA)
RNA: B7 RNA with C25A, U26G, C27A, U28A, C29U, G31C
DNA 1: CAATCTGAATTCCGGTCTCCC
DNA 2: TGGTGGCTACGACGGGATT
B33: ACCAGCA (DNA:RNA)
RNA: B8 RNA with G25A, A26C, G27C, G28A
DNA 1: CAATCTGAATTCCGGTCTCCC
DNA 2: TGGTGGCTACGACGGGATT
B34: AAGCAUA (DNA:RNA)
RNA: B8 RNA with G25A, G28C, G29A, C30U
DNA 1: CAATCTGAATTCCGGTCTCCC
DNA 2: TGGTGGCTACGACGGGATT

target: T1, RBFOX1 RRM; test: EMSA; HiTS-Eq, 1 nM pool, 10 min; buffer printed only for the single-RNA assays: 10 mM Tris pH 7.5, 150 mM NaCl, 3.4 mM EDTA, 0.001% NP-40, 30 C; conditions: tags: His6 N-terminal (pET28a); label: 5' 32P
Procedure, shortened: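 Relative association constants, normalised to the cognate motif, were derived by comparing read counts of each RNA species with those of the control reaction. The RNA sequenced was the free fraction, separated by 8% native PAGE after a 10 min equilibration in 50 µL of 1 nM 5′-radiolabelled RNA (7 randomized nucleotides) with increasing concentrations of purified wild-type or mutant RbFox RRM.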

First: B1
Second: B2
The binding signal of the first is higher: 0.0038 KA relative to UGCAUGU for the first, 0.00293 KA relative to UGCAUGU for the second.

First: B3
Second: B4
The binding signal of the first is higher: 0.0153 KA relative to UGCAUGU for the first, 0.000474 KA relative to UGCAUGU for the second.

First: B5
Second: B6
The binding signal of the first is lower: 0.00588 KA relative to UGCAUGU for the first, 0.0138 KA relative to UGCAUGU for the second.

First: B7
Second: B8
The binding signal of the first is lower: 0.0101 KA relative to UGCAUGU for the first, 0.0138 KA relative to UGCAUGU for the second.

First: B9
Second: B10
The binding signal of the first is higher: 0.077 KA relative to UGCAUGU for the first, 0.0316 KA relative to UGCAUGU for the second.

Compared with B11, B12 is lower in binding signal: 0.252 KA relative to UGCAUGU for the first, 0.0054 KA relative to UGCAUGU for the second.

First: B13
Second: B14
The binding signal of the first is higher: 0.0767 KA relative to UGCAUGU for the first, 0.00911 KA relative to UGCAUGU for the second.

Compared with B15, B16 is lower in binding signal: 0.0184 KA relative to UGCAUGU for the first, 0.00925 KA relative to UGCAUGU for the second.

Compared with B17, B18 is lower in binding signal: 0.0121 KA relative to UGCAUGU for the first, 0.00377 KA relative to UGCAUGU for the second.

Compared with B19, B20 is lower in binding signal: 0.0285 KA relative to UGCAUGU for the first, 0.0037 KA relative to UGCAUGU for the second.

Compared with B21, B22 is higher in binding signal: 0.00432 KA relative to UGCAUGU for the first, 0.0079 KA relative to UGCAUGU for the second.

First: B23
Second: B24
The binding signal of the first is higher: 0.795 KA relative to UGCAUGU for the first, 0.00471 KA relative to UGCAUGU for the second.

First: B25
Second: B26
The binding signal of the first is higher: 0.674 KA relative to UGCAUGU for the first, 0.0137 KA relative to UGCAUGU for the second.

First: B27
Second: B28
The binding signal of the first is lower: 0.011 KA relative to UGCAUGU for the first, 0.0216 KA relative to UGCAUGU for the second.

Compared with B29, B30 is lower in binding signal: 0.35 KA relative to UGCAUGU for the first, 0.0203 KA relative to UGCAUGU for the second.

First: B31
Second: B32
The binding signal of the first is higher: 0.888 KA relative to UGCAUGU for the first, 0.022 KA relative to UGCAUGU for the second.

First: B33
Second: B34
The binding signal of the first is higher: 0.0049 KA relative to UGCAUGU for the first, 0.00459 KA relative to UGCAUGU for the second.
